This is an account of results in the supplement of paper PMC10498489.

Molecules are shown by their SMILES. The campaign covered roughly 2,300 compounds. About 330 (14%) showed activity. These entries were drawn from the full list. Unmarked numbers belong to inactive results.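 Rule for the calls: active = median modified Z-score above 1.96; inactive = 1.96 or below.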

The test system of the experiment is HepG2 Srxn1-GFP reporter cells (+30 nM CDDO-Me). The experiment in a line: Srxn1-GFP intensity median modified Z-score relative to plate median; higher = stronger NRF2 / oxidative stress reporter activation, active = hit call of the paper. To be noted: 10 µM; exposure time: 24h. In outline:
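The modified Z-score of GFP intensity was computed per plate, and the median over replicates is reported. HepG2 Srxn1-GFP BAC reporter cells in three replicate plates were treated for 24 h with compound at 10 μM plus an NRF2 activator at 30 nM (≤0.1% DMSO). Per-cell cytoplasmic GFP came from confocal images, excluding those with under 100 cells, and scaling used 1.4826 × median absolute deviation.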
Regarding `CCNCC(O)COc1ccc(CCOC)cc1` (stereo not drawn), the “Srxn1-GFP intensity median modified Z-score” value was 1.2.

Regarding `O=c1[nH]c(=O)n(C2C[C@@H](O)[C@@H](CO)O2)cc1F` (stereo partly drawn) [euspeclibcmpd516], the “Srxn1-GFP intensity median modified Z-score” value was 1.56.

As to `C=CC/C1=C\C(C)C[C@H](C)C[C@H](OC)[C@H]2O[C@@](O)(C(=O)C(=O)N3CCCCC3C(=O)O[C@H](/C(C)=C/C3CC[C@@H](O)[C@H](OC)C3)[C@H](C)[C@@H](O)CC1=O)[C@H](C)C[C@@H]2OC` (stereo partly drawn) [euspeclibcmpd642], the “Srxn1-GFP intensity median modified Z-score” value was 0.0384.

Turning to `CNCc1ccccc1` [euspeclibcmpd1631], the “Srxn1-GFP intensity median modified Z-score” value was -0.463.

Consider `O=c1ccc2ccccc2o1` [euspeclibcmpd1076], for which the “Srxn1-GFP intensity median modified Z-score” value is -0.351.

In the case of `Cc1c(C)c2c(c(C)c1O)CCC(C)(C(=O)O)O2` (stereo not drawn) [euspeclibcmpd1989], the “Srxn1-GFP intensity median modified Z-score” value is -0.727.

For `CCc1nn(CCCN2CCN(c3cccc(Cl)c3)CC2)c(=O)n1CCOc1ccccc1` [euspeclibcmpd461], the “Srxn1-GFP intensity median modified Z-score” value is 8.98 (active).

For the compound `CCc1ccc2c(O)c3c(O)c4c(c(O)c3cc2c1C(=O)OC)C(=O)C=CC4=O` [euspeclibcmpd1950], the “Srxn1-GFP intensity median modified Z-score” value is 1.63.

In the case of `NC(=O)CCC(N)C(=O)O` (stereo not drawn) [euspeclibcmpd1404], the “Srxn1-GFP intensity median modified Z-score” value is -0.533.

Consider `COc1cc2c(cc1OC)-c1c(oc3cc(O)cc(O)c3c1=O)CO2` [euspeclibcmpd2244], for which the “Srxn1-GFP intensity median modified Z-score” value was -0.157.

`CN1CCN(CC/C=C2\c3ccccc3Sc3ccc(S(=O)(=O)N(C)C)cc32)CC1` [euspeclibcmpd294]: the “Srxn1-GFP intensity median modified Z-score” value is 4.72 (active).

For `CC(C)N1CCN(c2ccc(OC[C@H]3CO[C@](Cn4cncn4)(c4ccc(Cl)cc4Cl)O3)cc2)CC1` [euspeclibcmpd617], the “Srxn1-GFP intensity median modified Z-score” value is 1.6.

As to `CC(C)NS(=O)(=O)C1CCN(C(=O)CCS(=O)(=O)C2CCCC2)C1` (stereo not drawn), the “Srxn1-GFP intensity median modified Z-score” value is 1.14.

With `Cc1c(C(=O)O)c(O)cc2c(O)c3c(O)c(O)c(C4O[C@H](CO)[C@@H](O)[C@H](O)C4=O)c(O)c3c(O)c12` (stereo partly drawn) [euspeclibcmpd1436], the “Srxn1-GFP intensity median modified Z-score” value is -0.693.

On to `CCCc1nc(C)c2c(=O)[nH]c(-c3cc(S(=O)(=O)N4CCN(CC)CC4)ccc3OCC)nn12` [euspeclibcmpd760], for which the “Srxn1-GFP intensity median modified Z-score” value is -0.393.

On to `CC1CN(C)CCN1C(=O)c1ccc(CCNS(C)(=O)=O)s1` (stereo not drawn), for which the “Srxn1-GFP intensity median modified Z-score” value is 1.16.

`COC(=O)/C=C/C(C)=C/C=C/C(C)=C/C=C/C=C(C)/C=C/C=C(C)/C=C/C(=O)O` [euspeclibcmpd2376]: the “Srxn1-GFP intensity median modified Z-score” value was -0.19.

Regarding `CC1OC1P(=O)(O)O` (stereo not drawn) [euspeclibcmpd2281], the “Srxn1-GFP intensity median modified Z-score” value is -0.455.

In the case of `NCCc1ccc(O)c(O)c1` [euspeclibcmpd2150], the “Srxn1-GFP intensity median modified Z-score” value was -1.01.

In the case of `NS(=O)(=O)c1ccc(C(=O)O)cc1` [euspeclibcmpd1180], the “Srxn1-GFP intensity median modified Z-score” value was 0.0784.

Regarding `CCN1CCN(C(=O)NC(C(=O)NC2C(=O)N3C(C(=O)O)=C(CSc4nnnn4C)CSC23)c2ccc(O)cc2)C(=O)C1=O` (stereo not drawn) [euspeclibcmpd431], the “Srxn1-GFP intensity median modified Z-score” value is -0.443.

As for `CONC(=O)c1cc(-c2ccccc2)nc2ccccc12`, the “Srxn1-GFP intensity median modified Z-score” value was 1.04.

With `COc1ccc(/C=C/C(=O)c2ccc(O)cc2O)cc1` [euspeclibcmpd1445], the “Srxn1-GFP intensity median modified Z-score” value is 1.77.

As for `CC(C)c1ccc2c(c1)CCC1C(C)(C(N)=O)CCCC21C` (stereo not drawn) [euspeclibcmpd1367], the “Srxn1-GFP intensity median modified Z-score” value was 15.1 (active).

Regarding `N=c1c2c([nH]c3ccccc13)CCCC2` [euspeclibcmpd944], the “Srxn1-GFP intensity median modified Z-score” value is -0.0541.

Consider `CC(CCC(=O)O)C1CCC2C3CCC4CC(O)CCC4(C)C3CC(=O)C12C` (stereo not drawn), for which the “Srxn1-GFP intensity median modified Z-score” value was 0.291.

Consider `CC(C)(C)OC(=O)N1[C@H](CNCC(=O)NCC2CC2)COC1(C)C`, for which the “Srxn1-GFP intensity median modified Z-score” value is 0.298.

As for `Clc1cccc(Cn2cc(-c3cnn(Cc4cccc(Cl)c4)c3)cn2)c1`, the “Srxn1-GFP intensity median modified Z-score” value was 1.3.

For `O=C(CCBr)N1CCN(C(=O)CCBr)CC1` [euspeclibcmpd576], the “Srxn1-GFP intensity median modified Z-score” value is 2.59 (active).

As for `CC(C)[N+](C)(CCOC(=O)C1c2ccccc2Oc2ccccc21)C(C)C` [euspeclibcmpd254], the “Srxn1-GFP intensity median modified Z-score” value is 0.13.

As for `O=C(O)C1CSCN1C(O)c1ccc(O)[nH]1` (stereo not drawn) [euspeclibcmpd1087], the “Srxn1-GFP intensity median modified Z-score” value was -0.1.

For the compound `COc1cc([C@H]2Oc3cc(C4Oc5cc(O)cc(O)c5C(=O)C4O)ccc3O[C@@H]2CO)ccc1O` (stereo partly drawn) [euspeclibcmpd2298], the “Srxn1-GFP intensity median modified Z-score” value is -0.00238.

As to `COC1C(=O)C(=O)c2c(cc3oc(C(C)=O)c(O)c3c2O)C1=O` (stereo not drawn) [euspeclibcmpd1523], the “Srxn1-GFP intensity median modified Z-score” value was 0.196.

On to `COc1ccc(C(C)C(=O)c2ccc(O)cc2O)cc1` (stereo not drawn) [euspeclibcmpd1599], for which the “Srxn1-GFP intensity median modified Z-score” value is 3.33 (active).

As for `NCCc1ccc(O)c(O)c1` [euspeclibcmpd2286], the “Srxn1-GFP intensity median modified Z-score” value was 9.36 (active).

`CC(C)=CC1C(CO)C1(C)C` (stereo not drawn) [euspeclibcmpd1789]: the “Srxn1-GFP intensity median modified Z-score” value was 2.3 (active).

In the case of `NC(=O)C1CCCN1C(=O)C(Cc1c[nH]cn1)NC(O)c1ccc(O)[nH]1` (stereo not drawn) [euspeclibcmpd919], the “Srxn1-GFP intensity median modified Z-score” value was 0.145.

Regarding `CC(C)=CCOc1ccc2c(=O)c(-c3ccccc3)coc2c1`, the “Srxn1-GFP intensity median modified Z-score” value is 0.352.

Take `Oc1ccc(O)cc1` [euspeclibcmpd672]: the “Srxn1-GFP intensity median modified Z-score” value is 0.74.

Take `CC[C@@H]1OC(=O)C[C@@H](O)[C@H](C)[C@@H](O[C@@H]2O[C@H](C)[C@@H](O)[C@H](N(C)C)[C@H]2O)[C@@H](CCN2C[C@H](C)C[C@H](C)C2)CC(C)C(=O)/C=C/C(C)=C\C1CO[C@@H]1O[C@H](C)[C@@H](O)[C@@H](OC)[C@H]1OC` (stereo partly drawn) [euspeclibcmpd704]: the “Srxn1-GFP intensity median modified Z-score” value was 0.22.

With `C=C1C[C@]23C[C@@]1(O)CC[C@H]2[C@@]12C=C[C@H](O)[C@@](C)(C(=O)O1)[C@H]2C3C(=O)O` (stereo partly drawn) [euspeclibcmpd1408], the “Srxn1-GFP intensity median modified Z-score” value was 0.616.

Regarding `COc1c(C/C=C(\C)CCC(=O)O)c(O)c2c(O)occ2c1C` [euspeclibcmpd334], the “Srxn1-GFP intensity median modified Z-score” value was 11.8 (active).

`O=C(O)CN1C(=O)c2cccc3cccc(c23)C1=O` [euspeclibcmpd433]: the “Srxn1-GFP intensity median modified Z-score” value is 2.2 (active).
